Test results taken from PubChem BioAssay AID1347383 (Zoeller Lab, School of Medicine, Boston University, 2020).
Active and inactive are the calls of the source.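 How the source made its calls: active means cell survival after UV exposure 2 SD above solvent-only control wells at 10 µM, confirmed on one or two repeats; inactive means the rest.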

Experiment: protection of CHO cells from pyrene-fatty acid UV killing, primary screen, phospholipid biosynthesis inhibitor project, ZR-82 cells, Analyticon library, screen 2 (AID 1347383);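 further: survival reflects blocked phospholipid synthesis cutting uptake of the phototoxic fatty acid; compound and fatty acid exposure 3 h then viability read next day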
Conditions: ZR-82 CHO cells, CellTiter Blue, at 10 µM, peroxisome-deficient CHO-K1 variant, with DGAT-1, DGAT-2 and ACAT inhibitors

SMILES	outcome
C/C=C/c1cc(O)c(C(=O)C(=O)CC)c(=O)o1	inactive
Cc1c(O)c2c(oc1=O)C(C)(O)C(C)OC2 (stereo not given)	inactive
CC(=O)O[C@@H]1CC[C@@]2(C)C(CC[C@]3(C)C2C(=O)C=C2[C@@H]4[C@@H](C)[C@H](C)CC[C@]4(C)CC[C@]23C)[C@@]1(C)C(=O)O (stereo not given in full)	inactive
CCC(C)(O)C(O)C(=O)OCC1CC[N+]2([O-])CCCC12 (stereo not given)	inactive
C=C1NC(=O)C2CCCN2C1=O (stereo not given)	inactive
CC1(C)C=Cc2c(c3ccccc3[nH]c2=O)O1	inactive
C/C=C(/C)C(=O)OC1C(OC2(C)CCC3C(C4C(C)CCC42)C3(C)C)OC(C)C(O)C1O (stereo not given)	inactive
COC(=O)C12OC1CCC1C3(C)CC(C4=CC(=O)OC4O)OC(=O)C3CCC12C (stereo not given)	inactive
CC(C)=CCc1c2c(c(O)c3c(=O)c(-c4ccc(O)c(O)c4)coc13)C=CC(C)(C)O2	inactive
CC(=O)Nc1ccccc1C(=O)O	inactive
COc1cc(O[C@@H]2O[C@H](CO)[C@@H](O)[C@H](O)[C@H]2O)cc2occ(-c3ccc(O)cc3)c(=O)c12	inactive
CN(/C=C\c1ccccc1)C(=O)/C=C/c1ccccc1	inactive
C/C=C(/C)C(=O)O[C@H]1CC(C)=C[C@@H](O)[C@]2(C)[C@@H]1[C@](O)(C(C)C)C[C@H]2OC(=O)/C(C)=C\C	inactive
COc1cc(CCC(=O)O)cc(OC)c1OC	inactive
CC(C)(O)C(O)Cc1ccc2c(c1O)COC2 (stereo not given)	inactive
COC1=C(C)C(=O)c2c(cc(O)c3c2OC(C)C3(C)CCC=C(C)C)C1=O (stereo not given)	inactive
O=c1ccn(C2OC(CO)C(O)C2O)c(=O)[nH]1 (stereo not given)	inactive
CCC(C)CC(C)/C=C/CCC(O)C(Cc1ccc(O)cc1)NC (stereo not given)	inactive
O=C(O)CC(O)(Cc1ccc(O)cc1)C(=O)O (stereo not given)	inactive
CCCO[C@@H]1O[C@H](CO)[C@@H](O)[C@H](O)[C@H]1O[C@@H]1OC[C@@H](O)[C@H](O)[C@H]1O	inactive

SMILES	outcome
Oc1ccccc1-c1c(O)cc(O)c(-c2ccccc2)c1O	inactive
CC(C)=CCC/C(C)=C/CC(O)/C(C)=C/Cc1cc(C(=O)O)ccc1O (stereo not given)	inactive
N#CC(OC(=O)c1ccccc1)c1ccccc1 (stereo not given)	inactive
CC(=O)CCCCCCCCNC(C)=O	inactive
CC(C)=CCOc1ccc(/C=C/C(=O)c2ccc(O)cc2O)cc1	inactive
CC(=O)c1ccc(O[C@@H]2O[C@H](CO)[C@@H](O)[C@H](O)[C@H]2O)cc1	inactive
CC/C=C/CC1=C(CCCCCCCC(=O)O)CCC1=O	inactive
COC1=CC(=O)CC(C)C12Oc1cc(OC)cc(O)c1C2=O (stereo not given)	inactive
CC(=O)OC/C(=C/C(=O)O)CC[C@@H]1C(C=O)=CC[C@@H]2C(C)(C)CCC[C@@]12C	inactive
O=C1CC(c2ccc(O)cc2)Oc2ccccc21 (stereo not given)	inactive
C/C(=C\C(=O)C[C@]12C(=O)O[C@]3(C)CC[C@H]1C[C@H]23)C(N)=O	inactive
CC1CCC2(C)C(CC(O)C(O)C23CO3)C1(C)CCC1=CC(O)OC1=O (stereo not given)	inactive
CCCCCCCC(=O)C(C)NC(=O)CCC(=O)O (stereo not given)	inactive
COc1cc(OC)c2c(c1Cl)OC1(C(=O)C=C(O)C=C1C)C2=O (stereo not given)	inactive
COc1c(OC)c2occc2c2oc(=O)ccc12	inactive
COc1c2cccc(C)c2c(C=O)c2c(COC(C)=O)coc12	inactive
CCC(C)C(=O)O[C@H]1CCC=C2C=C[C@H](C)[C@H](CC[C@@H](O)C[C@@H](O)CC(=O)O)[C@H]21 (stereo not given in full)	inactive
CC(Cc1ccc(O)c(O)c1)C(C)Cc1ccc(O)c(O)c1 (stereo not given)	inactive
C=C1CCc2occ(C)c2[C@H]2[C@H]1[C@@]13O[C@@]1(C[C@@H](C)[C@H]3OC(C)=O)[C@H]1O[C@@]21C	inactive
C/C=C(/C)C(=O)O[C@@H]1C[C@@H](OC(=O)CC(C)C)C2(C)C3C(=O)C=C(C)C2C3C1(C)C (stereo not given in full)	inactive
